Sampled rows, rich in hits. Any-hit rate of the full collection: about 31%.
PLAP act: PLAP enzyme activators, biochemical, luminescence, HTS; Alkaline phosphatase, placental type (Homo sapiens), P05187; purified PLAP enzyme, luminescent substrate read-out; hits give high values; activation fold at 20 µM; hit rate 1.2% among 96,000; AID 696, 2007; in the data active means activation fold above about 2
CYP2C19 inh: blockers of cytochrome P450 2C19 activity – biochemical, luminescence, ADME assay, primary screen | P33261 | CYP2C19 Supersomes, luciferin-H EGE luminescence, 30 min | inhibition, % at 5 µM | hit rate 21% among 96,000;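 active means CYP2C19 inhibition above a set limit at 5 µM in the primary screen, cut at about 50% in these data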;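 further: plate controls were negative control wells for no effect and 2.5 mM tranylcypromine positive control for full effect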
CYP2C9 act: human CYP2C9 activators, primary screen, biochemical, luminescence | activation factor at 5 µM | Cytochrome P450 2C9 (Homo sapiens), P11712 | AID 1024, 2008 | hit rate 1.4% among 96,000 | recombinant CYP2C9, luciferin-H conversion; hits give high values; factor 1 = untreated enzyme, 0 = blocked;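 active means activation factor of 2 or more for CYP2C9 at a 5 µM dose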;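 further: 0 = sulfaphenazole-blocked wells and 1 = vehicle-only wells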
Target sequence (P11712 whole entry, looked up): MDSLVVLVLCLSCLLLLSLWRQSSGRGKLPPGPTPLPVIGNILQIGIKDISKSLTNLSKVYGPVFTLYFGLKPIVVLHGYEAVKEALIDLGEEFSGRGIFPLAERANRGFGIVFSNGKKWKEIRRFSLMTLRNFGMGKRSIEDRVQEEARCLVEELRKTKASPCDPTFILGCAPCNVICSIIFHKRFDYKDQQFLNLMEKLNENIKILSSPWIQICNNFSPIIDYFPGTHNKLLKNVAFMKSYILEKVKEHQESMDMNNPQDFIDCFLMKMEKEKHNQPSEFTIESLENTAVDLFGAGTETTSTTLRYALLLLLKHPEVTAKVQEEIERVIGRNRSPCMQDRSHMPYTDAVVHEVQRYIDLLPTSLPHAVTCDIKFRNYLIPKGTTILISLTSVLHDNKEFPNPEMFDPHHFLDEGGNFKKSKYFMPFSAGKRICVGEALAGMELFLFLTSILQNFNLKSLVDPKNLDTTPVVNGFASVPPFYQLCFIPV
CYP2C19 act: human CYP2C19 activators, primary screen, biochemical, luminescence; 96,000 tested, under 10 active; activation factor at 5 µM; recombinant CYP2C19, luciferin-H EGE luminescence; hits give high values; 0 = fully inhibited enzyme, 1 = untreated enzyme; Cytochrome P450 2C19 (Homo sapiens), P33261;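 active means activation factor of at least 2 at 5 µM in the primary screen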;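 further: 0 = wells with 2.5 mM tranylcypromine and 1 = vehicle-only wells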
CYP2C9 inh: blockers of cytochrome P450 2C9 activity – biochemical, luminescence, ADME assay, primary screen; hit rate 20% among 96,000; inhibition, % at 5 µM; P11712; CYP2C9 Supersomes, luciferin-H conversion;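 active means blocking of liver enzyme CYP2C9 beyond about 50% at 5 µM, limit read from the data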
The depositor's hits bear a star; nt = not tested or not shown.

SMILES | PLAP act | CYP2C19 inh | CYP2C9 act | CYP2C19 act | CYP2C9 inh
COc1ccc(NC(=O)CCS(=O)(=O)c2ccc(OC)cc2)cc1 | 0.9 | 26.8 | 0.6 | 0.7 | 43.2
CCC(C)S(=O)(=O)c1snnc1C (stereo unspecified) | 0.8 | 3.5 | 1.1 | 1 | -12.3
CCn1c(COc2ccc3c(c2)CCCC3)nnc1SCC(=O)Nc1nccs1 | 1 | 10.3 | 0.9 | 0.9 | 6.7
COc1ccc(C2Nc3ccccc3C(=O)N2c2ccccc2)cc1COc1ccccn1 (stereo unspecified) | 1.1 | 29.5 | 0.4 | 0.7 | 59.4*
COc1ccc(CCNC(=O)CCCn2c(SCC#N)nc3ccccc3c2=O)cc1OC | 1 | 39.3 | 0.4 | 0.6 | 64.6*
CCCn1c2c(c(O)c(C(=O)Nc3ccccn3)c1=O)CCCC2 | 1.2 | -16.3 | 1.1 | 1.2 | -11.9
Cc1nc2ccc(S(=O)(=O)N(C)CC(=O)N3CCc4ccccc43)cc2s1 | 1 | 19.6 | 1.3 | 0.8 | -33.4
COc1ccc(-c2nnc(SCC(=O)N3CCC(Cc4ccccc4)CC3)o2)cc1OC | 1.6 | 93.4* | 0.4 | 0.1 | 64.7*
COc1ccc(C)cc1NS(=O)(=O)c1ccc(Br)s1 | 1.1 | 97.9* | 0.7 | 0 | 29.7
O=C(Nc1cccc(-c2nc3ccccc3[nH]2)c1)c1cccc(NC(=O)c2ccco2)c1 | 1.6 | 53.8* | 0.3 | 0.5 | 70.2*
CCCc1cc(C(=O)N/N=C/c2ccc(C)o2)c2ccccc2n1 | 1.3 | 18.5 | 0.4 | 0.8 | 64.1*
O=C(Cn1nc(C(F)F)cc1C(F)F)N/N=C/c1ccc2c(c1)OCO2 | 0.9 | 10.5 | 1 | 0.9 | 1.6
Cc1cccc(-n2c(SCC(=O)Nc3nonc3C)nnc2-c2ccoc2C)c1 | 1.2 | 45.0 | 0.5 | 0.6 | 54.5*
CCOc1ccc2nc(SCC(=O)c3ccc(Cl)s3)sc2c1 | 0.8 | 22.5 | 1.8 | 0.8 | -77.2
COc1ccccc1CNc1ncnc2nc[nH]c12 | 2.1* | -8.5 | 1.1 | 1.1 | -13.5
O=C(CSc1nnc(-c2ccccc2Cl)n1Cc1ccco1)Nc1ccc2c(c1)OCCO2 | 1.7 | 89.8* | 0.1 | 0.1 | 93.4*
COCCNC(=O)C1CC(=O)N(CCc2ccccc2)C1 (stereo unspecified) | 1 | 22.4 | 1.1 | 0.8 | -13.0
COc1ccc(C2C(C(N)=O)=C(C)Nc3nc(-c4ccccc4)nn32)cc1OC (stereo unspecified) | 0.9 | 34.2 | 0.9 | 0.7 | 7.0
CCOC(=O)c1c(N)sc(C(O)(C(F)(F)F)C(F)(F)F)c1-c1ccc(OC)cc1OC | 1.3 | 54.9* | 0.3 | 0.5 | 71.9*
Cc1cccc(-n2nnc(C(=O)N3CCc4ccccc4C3)c2N)c1 | 1 | 11.7 | 3.2* | 0.9 | -223.1
CCC(=O)Nc1cccc(NC(=O)CSc2nnnn2Cc2ccccc2)c1 | 1 | 44.1 | 0.5 | 0.6 | 53.3*
Cc1c(C(=O)O)c2cc(O)ccc2n1-c1ccccc1 | 1.3 | 34.1 | 0.6 | 0.7 | 36.4
CN(C)c1ccc(-c2ccncc2)cc1 | 0.9 | 97.5* | 0.5 | 0 | 49.8
CC(=O)NC(C)C(c1cccs1)N1CCN(c2ccccc2)CC1 (stereo unspecified) | 1.1 | 48.5 | 0.9 | 0.5 | 14.0
Cn1c(SCC(=O)NC2CCCCCC2)nnc1-c1cccs1 | 0.9 | 11.1 | 0.8 | 0.9 | 17.7
SMILES | PLAP act | CYP2C19 inh | CYP2C9 act | CYP2C19 act | CYP2C9 inh
CCOC(=O)N1CCN(C(=O)c2cccc(-n3c(=S)[nH]c4cc(Cl)ccc4c3=O)c2)CC1 | 1.3 | 0.8 | 0.8 | 1 | 22.8
Cc1ccc(C)c(Cn2nnc3c(=O)[nH]c(C4CCCN(C(=O)C5CCCCC5)C4)nc32)c1 (stereo unspecified) | 1.5 | 72.9* | 0.1 | 0.3 | 88.6*
CS(=O)(=O)N1CCC(C(=O)N2CCC(Cc3ccccc3)CC2)CC1 | 1.4 | 8.7 | 1 | 0.9 | 0.6
CN(C)S(=O)(=O)c1ccc(NS(=O)(=O)/C=C/c2ccccc2)cc1 | 1.2 | 69.9* | 0.1 | 0.3 | 90.9*
CCOc1ncccc1C(=O)OCC(=O)N1CC(=O)Nc2ccccc21 | 1 | -11.3 | 1.3 | 1.1 | -32.0
CCOc1ccc(CN2CCN(S(=O)(=O)c3ccc(NC(C)=O)cc3)CC2)cc1OC | 1.5 | 7.2 | 0.6 | 0.9 | 40.2
CCCCNS(=O)(=O)c1ccc(NC(=O)c2c(-c3ccccc3Cl)noc2C)cc1 | 1 | 82.6* | 0 | 0.2 | 100.3*
Cc1ccc(OCc2nc(-c3ccccn3)no2)c(Br)c1 | 1.6 | 83.5* | 0.7 | 0.2 | 30.7
Cc1c(C(N)=O)sc(N)c1C(=O)OC(C)C | 0.9 | 20.6 | 0.8 | 0.8 | 16.2
Cc1nc(Oc2ccccc2)c2oc3ccccc3c2n1 | 1.1 | 56.8* | 0.8 | 0.4 | 20.2
CC(=O)c1ccc(NC(=O)CSc2nccn2CCc2ccccc2)cc1 | 0.7 | 52.7* | 0.5 | 0.5 | 45.4
O=C(Nc1ccc(F)cc1)c1ccc(-n2ccnc2)nc1 | 1 | 100.4* | 0 | 0 | 95.6*
Cc1sc(NC(=O)c2ccc(OCC(C)C)cc2)c(C(N)=O)c1-c1ccc(Cl)cc1Cl | 1 | 12.2 | 0.3 | 0.9 | 68.5*
O=C(CN1CCCCC1)Nc1ccc(S(=O)(=O)N2CCCCCC2)cc1 | 1.3 | -2.5 | 0.9 | 1 | 12.7
O=C(NCC1CCCO1)C1CCC(CNS(=O)(=O)c2ccccc2)CC1 (stereo unspecified) | 1 | -9.2 | 1.1 | 1.1 | -13.7
COc1ccccc1NC(=O)CN1CCN(CC(=O)Nc2ccc(OCc3ccccc3)cc2)CC1 | 1.2 | 87.3* | 0.2 | 0.1 | 79.4*
CCOC(=O)c1[nH]c(C)c(C(=O)NCCCN2CCOCC2)c1C | 0.9 | -7.5 | 1.1 | 1.1 | -14.3
CCOC(=O)Cc1csc(NS(=O)(=O)c2ccc(F)cc2)n1 | 1.1 | 1.5 | 0.5 | 1 | 50.4*
C=COC(=O)CSc1nc(-c2cccs2)ccc1C#N | 1.3 | -3.4 | 0.9 | 1 | 14.9
COc1c(F)c(F)c(C(=O)Nc2ccc(N3CCN(C(C)=O)CC3)c(Cl)c2)c(F)c1F | 1.3 | 38.1 | 0.3 | 0.6 | 66.3*

Source: PubChem
